HT1080NT lethal: kills 2HG-producing HT-1080-NT fibrosarcoma cells. HT-1080-NT fibrosarcoma viability, CellTiter-Glo ATP luminescence, 48 h. Potency, µM (titrated, usually from 46.1 µM), without a hit: top-dose activity, negative = less viability, actives largely listed as cytotoxic. 360,000 compounds, 1.6% hits;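 also: NT is the 2HG producing partner of a matched IDH1 knockdown line; potency is read from the fitted curve at half-maximal effect; 0% = DMSO-treated cells and -100% = media-only wells without cells; nearly all actives have a fitted effect of over 55% in size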
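Read-out is CellTiter-Glo luminescence after 10 minutes at room temperature, following 48 hours' compound treatment of HT-1080-NT cells (750 cells/well, RPMI, 5% FBS, 37 degrees C).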
IL1B secr inh: blocks inflammasome-driven IL-1 beta release | THP-1 LPS/ATP IL-1B secretion, AlphaLISA, 16 h; stronger effect = lower value | activity change, % at 57.5 µM | 360,000 compounds, 4.7% hits; in the data active = activity change below about -50%; inconclusive = mostly about -30% to -49%
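THP-1 cells pretreated 1 hr with compounds (up to 57.5 uM final), then stimulated with LPS (250 ng/mL final) plus ATP (1.25 mM final); secreted IL-1B measured by AlphaLISA after 16 hr, decreased signal indicating inhibition.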
ELG1 repair inh: blocks ELG1-dependent DNA repair in HEK293T cells. Potency, µM (top dose mostly 46.1 µM), inactives show at the top dose activity change, negative = inhibition, hits mostly inhibitors. HEK293T ELG1-luciferase reporter, luminescence, 16 h; DNA damage induced by 5-fluorouridine. 330,000 compounds, 2.3% hits. AID 504467; also: potency is read from the fitted curve at half-maximal effect; nearly all actives have a fitted effect of over 55% in size
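Luminescence from the luciferase reporter, measured 30 min after ONE-Glo reagent at room temperature, was the read-out. Beforehand, 2,000 cells per well were exposed for 16 hr at 37 °C to 5-fluorouridine together with compound or vehicle.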
TDP1 cell noCPT: qHTS for Inhibitors of human tyrosyl-DNA phosphodiesterase 1 (TDP1): qHTS in cells in absence of CPT; AID 686978, 2013; Potency, µM (highest dose often 46.2 µM), for inactives: top-dose activity change, negative = growth inhibition, actives largely listed as inhibitors; 420,000 compounds, 15% hits; DT40 Tdp1-/- hTDP1 cells, no CPT, ATP luminescence, 48 h; also: potency is read from the fitted curve at half-maximal effect; nearly all actives have a fitted effect of over 55% in size
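Chicken DT40 Tdp1-/- cells complemented with human TDP1, screened without camptothecin (DMSO vehicle only), 400 cells/well. Compounds pin-transferred, cells incubated at 37 °C for at least 48 hr. Growth read as ATP-dependent luminescence (CellTiter-Glo, 30 min at RT).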
HT1080 IDH1KD tx: HT-1080 IDH1 knockdown cell toxicity (counter line). HT-1080 IDH1 knockdown viability, ATP luminescence, 48 h. Potency, µM (doses to about 46.1 µM), inactives show at the highest dose activity, negative = toxicity, hits mostly cytotoxic. 360,000 compounds, 2% hits;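 also: potency is read from the fitted curve at half-maximal effect; 0% = DMSO wells and -100% = cell-free medium wells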
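CellTiter-Glo luminescence after 48 h compound exposure at 37 degrees C of IDH1-knockdown HT-1080 cells in 5% FBS RPMI. %Activity scaled between DMSO wells and cell-free media wells, with curves fitted and assigned curve classes.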
DT40 TDP1 CPT: DT40-hTDP1 cell growth loss with CPT; chicken DT40 Tdp1-/-;hTDP1 cells + 20 nM CPT, ATP luminescence, 48 h; Potency, µM (doses to about 46.2 µM), for inactives: at the top dose activity change, negative = growth inhibition, actives largely listed as inhibitors; 420,000 compounds, 12% hits; AID 686979; also: potency is read from the fitted curve at half-maximal effect; nearly all actives have a fitted effect of over 55% in size
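Chicken DT40 Tdp1-/- cells complemented with human TDP1, 400 cells/well, exposed to compounds plus 20 nM camptothecin for at least 48 h at 37 C; viability read as ATP content by CellTiter-Glo luminescence.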
The depositor's hits bear a star; ! = a repeat was not active; [ ] = dose if it differs, or a comment. Sampled rows, rich in hits. Any-hit rate of the full collection: about 19%. Unless noted, calls follow the shape of the dose curve; as a rule, active = well fitted curve in the direction sought with a large enough effect; inconclusive = small, poorly fitted or top-dose-only effect, or another doubt; inactive = no such curve, though single readings can be large; an effect the other way counts as inactive or inconclusive. Unless noted, % is scaled to controls: 0 for no effect and ±100 for the full control effect.

What do the screens show for `CC[C@H]1C[C@H]2[C@@H]3CCC4=CC(=O)CC[C@@H]4[C@H]3CC[C@]2(C)[C@H]1O`?
TDP1 cell noCPT: -10.6%; DT40 TDP1 CPT: inconclusive

Results for COc1ccc(-n2nnnc2C(c2cccs2)N2CCC3(CC2)C(=O)NCN3c2ccccc2)cc1 (configuration not stated) ?
HT1080NT lethal: inconclusive; IL1B secr inh: -56.6*; TDP1 cell noCPT: 16.4µM*; HT1080 IDH1KD tx: inconclusive; DT40 TDP1 CPT: inconclusive

What do the screens show for `COc1ccc(-n2nnnc2C(CCc2ccccc2)N2CCC3(CC2)C(=O)NCN3c2ccccc2)cc1` (configuration not stated)?
HT1080NT lethal: inconclusive; IL1B secr inh: -67.1*; TDP1 cell noCPT: inconclusive; HT1080 IDH1KD tx: inconclusive; DT40 TDP1 CPT: inconclusive

Results for Cc1ccc(-n2ncc(C(=O)N3CCN(c4ccc(Cl)cc4)CC3)c2C2CCN(C(=O)OC(C)(C)C)CC2)c(C)c1 ?
TDP1 cell noCPT: 11.6µM*; DT40 TDP1 CPT: inconclusive

Results for O=C(c1cccc([N+](=O)[O-])c1)C12CN3CN(CN(C3)C1)C2 ?
HT1080NT lethal: -3.0%; IL1B secr inh: 3.1; ELG1 repair inh: 10.1%; TDP1 cell noCPT: -20.5%; HT1080 IDH1KD tx: 0.8%; DT40 TDP1 CPT: 1.6%

How did C=C1C(=O)[C@@]23C[C@H]4[C@@H]5[C@@]6(C)CCC[C@@]57[C@@H]2[C@@H](O)[C@@H]1C[C@H]3[C@H]7N4C6 do in these assays?
HT1080NT lethal: inconclusive; IL1B secr inh: -108.4*; TDP1 cell noCPT: 4.11µM*; HT1080 IDH1KD tx: inconclusive; DT40 TDP1 CPT: 4.61µM*

What do the screens show for `CCOC(=O)C1(CCOc2ccccc2)CCN(Cc2cccc(O)c2)CC1`?
HT1080NT lethal: inconclusive; IL1B secr inh: -85.8*; ELG1 repair inh: -14.2%; TDP1 cell noCPT: inconclusive; HT1080 IDH1KD tx: inconclusive; DT40 TDP1 CPT: inconclusive

Results for Cc1cccc(OCC(=O)N2CCN(Cc3cccnc3)CC2)c1 ?
HT1080NT lethal: -7.3%; IL1B secr inh: -12.5; ELG1 repair inh: 0.1%; TDP1 cell noCPT: -27.3%; HT1080 IDH1KD tx: -5.8%; DT40 TDP1 CPT: -8.6%

What do the screens show for `O=P(Nc1ccccc1)(Nc1ccccc1)Oc1cccc(Cl)c1`?
HT1080NT lethal: inconclusive; IL1B secr inh: -12.2; ELG1 repair inh: 16.4µM*; TDP1 cell noCPT: inconclusive; HT1080 IDH1KD tx: inconclusive; DT40 TDP1 CPT: inconclusive

What do the screens show for `CCN[C@@H](C)Cc1ccccc1`?
TDP1 cell noCPT: 2.8%[92.5 µM]; DT40 TDP1 CPT: 12.9%[92.5 µM]

What do the screens show for `CC1(O)CCC2C3CCC4=CC(=O)CCC4=C3C=CC21C` (configuration not stated)?
HT1080NT lethal: -2.7%; IL1B secr inh: 19.6; TDP1 cell noCPT: 14.6µM*; HT1080 IDH1KD tx: inconclusive; DT40 TDP1 CPT: 9.2µM*

What do the screens show for `N[C@@H](Cc1c[nH]c2ccccc12)c1nnc(SCc2ccccc2F)o1`?
HT1080NT lethal: -4.3%; IL1B secr inh: -21.8; ELG1 repair inh: 3.9%; TDP1 cell noCPT: inconclusive; HT1080 IDH1KD tx: -0.5%; DT40 TDP1 CPT: -18.8%

Results for CN1CCN(c2cc3c(cc2F)c(=O)c(C(=O)O)cn3-c2ccc(F)cc2)CC1 ?
TDP1 cell noCPT: 23.7µM*; DT40 TDP1 CPT: 10.6µM*

What do the screens show for `O=C(CCc1ccccc1)N1C[C@H]2C[C@@H](C1)c1cccc(=O)n1C2`?
HT1080NT lethal: 2.5%; IL1B secr inh: 16.7; ELG1 repair inh: 8.1%; TDP1 cell noCPT: 0.1%; HT1080 IDH1KD tx: 4.1%; DT40 TDP1 CPT: 8.9%

How did CCCCC[C@@H](/C=C/C=C\C/C=C\C/C=C\CCCC(=O)O)OO do in these assays?
TDP1 cell noCPT: -3.2%[0.628 µM]; DT40 TDP1 CPT: -23.3%[0.628 µM]

How did CCCCCCC(C)(C)c1ccc([C@@H]2C[C@H](O)CC[C@H]2CCCO)c(O)c1 do in these assays?
HT1080NT lethal: 2.59µM*; IL1B secr inh: -67.1*; ELG1 repair inh: -20.7%; TDP1 cell noCPT: 18.4µM*; HT1080 IDH1KD tx: 4.61µM*; DT40 TDP1 CPT: 20.6µM*!

How did Cc1ccc(O)c(C(=O)c2cc(C(=O)NCCC(C)C)c(=O)n(CCC(C)C)c2)c1 do in these assays?
HT1080NT lethal: -9.0%; IL1B secr inh: -56.0*; ELG1 repair inh: inconclusive; TDP1 cell noCPT: 18.4µM*; HT1080 IDH1KD tx: -5.8%; DT40 TDP1 CPT: 23.1µM*

Results for CC(C)Cc1nc(N2CCNCC2)c(C#N)c2c1CCC2 ?
HT1080NT lethal: 1.5%; IL1B secr inh: -18.5; ELG1 repair inh: 14.3%; TDP1 cell noCPT: 18.4µM*; HT1080 IDH1KD tx: -1.6%; DT40 TDP1 CPT: inconclusive

Results for CN(Cc1ccc(OC(F)F)cc1)Cc1nc2c(Br)cc(Br)cc2c(=O)[nH]1 ?
HT1080NT lethal: 4.1%; IL1B secr inh: 6.5; ELG1 repair inh: inconclusive; TDP1 cell noCPT: 16.4µM*; HT1080 IDH1KD tx: 3.5%; DT40 TDP1 CPT: inconclusive

How did C[C@]12CC[C@H](O)C[C@H]1CC[C@@H]1[C@@H]2C[C@@H](O)[C@]2(C)[C@@H](C3=CC(=O)OC3)CC[C@]12O do in these assays?
HT1080NT lethal: 2.06µM*; IL1B secr inh: -65.8*; ELG1 repair inh: inconclusive; TDP1 cell noCPT: inconclusive; HT1080 IDH1KD tx: 0.82µM*; DT40 TDP1 CPT: -13.2%

Results for CCOC(=O)c1ccc2c(c1)N(CC)C(=O)c1ccccc1S2 ?
HT1080NT lethal: -1.7%; IL1B secr inh: 15.3; ELG1 repair inh: -28.4%; TDP1 cell noCPT: inconclusive; HT1080 IDH1KD tx: 0.0%; DT40 TDP1 CPT: inconclusive

How did O=S(=O)(c1ccc(F)cc1)N1CN2CCN(C2)C1 do in these assays?
HT1080NT lethal: 0.0%; IL1B secr inh: 1.7; ELG1 repair inh: 3.7%; TDP1 cell noCPT: inconclusive; HT1080 IDH1KD tx: 0.9%; DT40 TDP1 CPT: inconclusive

What do the screens show for `COc1ccc(C(=O)CN2CCOCC2)cc1`?
TDP1 cell noCPT: -4.6%; DT40 TDP1 CPT: -21.2%

What do the screens show for `N#Cc1c(Cl)nc(Cl)c2c1CCN(Cc1ccccc1)C2`?
HT1080NT lethal: -0.1%; ELG1 repair inh: 24.0%; TDP1 cell noCPT: 16.4µM*; HT1080 IDH1KD tx: inconclusive; DT40 TDP1 CPT: inconclusive

How did COC(=O)C1C(=O)C=C(Nc2ccc(F)cc2F)CC1c1ccccc1 (configuration not stated) do in these assays?
HT1080NT lethal: 2.2%; IL1B secr inh: -17.9; ELG1 repair inh: inconclusive; TDP1 cell noCPT: -17.7%; HT1080 IDH1KD tx: 1.0%; DT40 TDP1 CPT: -15.6%

High-throughput results: PubChem BioAssay, National Center for Advancing Translational Sciences (NCATS)
